TDP1 inh – blocks human tyrosyl-DNA phosphodiesterase 1; Q9NUW8; recombinant TDP1, AlphaScreen DNA substrate cleavage; Potency, µM (series often up to 130 µM), without a hit: top-dose activity change, negative = inhibition, usual class: inhibitors; 350,000 compounds, 0.28% hits; note: nearly all actives have a fitted effect of over 40% in size
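Compounds were preincubated with Tdp1 (1 nM final) for 15 min at room temperature before substrate (15 nM final) started a 5 min reaction; beads (10 ug/ml final) were then added for 10 min before AlphaScreen detection.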
RORg inh – inhibitors of mouse ROR gamma transcriptional activity; P51450; Potency, µM (highest dose often 53.6 µM), for the others: at the highest dose activity change, negative = inhibition, hits mostly inhibitors; Drosophila S2 Gal4-RORgamma UAS-luciferase reporter, 20 h; 310,000 compounds, 5.4% hits; note: nearly all actives have a fitted effect of over 60% in size
Target sequence (P51450 whole entry, looked up, the tested form may be a part): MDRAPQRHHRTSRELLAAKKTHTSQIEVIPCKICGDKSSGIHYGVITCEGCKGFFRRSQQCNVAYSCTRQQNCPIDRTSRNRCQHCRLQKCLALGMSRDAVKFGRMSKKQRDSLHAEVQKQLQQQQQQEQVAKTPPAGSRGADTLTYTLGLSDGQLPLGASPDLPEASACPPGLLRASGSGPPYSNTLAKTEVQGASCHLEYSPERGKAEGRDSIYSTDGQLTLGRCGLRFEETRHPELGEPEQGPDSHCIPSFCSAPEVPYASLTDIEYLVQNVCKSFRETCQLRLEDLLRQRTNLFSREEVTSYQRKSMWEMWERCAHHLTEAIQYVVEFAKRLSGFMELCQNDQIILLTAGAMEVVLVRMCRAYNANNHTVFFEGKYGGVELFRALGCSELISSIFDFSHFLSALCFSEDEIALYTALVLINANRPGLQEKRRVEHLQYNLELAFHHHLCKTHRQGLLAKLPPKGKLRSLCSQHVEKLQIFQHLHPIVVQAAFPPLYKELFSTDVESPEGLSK
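Compounds are pin-transferred onto Drosophila Schneider cells expressing a copper-inducible Gal4–ROR gamma transactivation domain fusion. After 1 hr, copper sulfate is added to 700 uM final; luciferase is read 20 hr later.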
TDP1 cell noCPT – qHTS for Inhibitors of human tyrosyl-DNA phosphodiesterase 1 (TDP1): qHTS in cells in absence of CPT. DT40 Tdp1-/- hTDP1 cells, no CPT, ATP luminescence, 48 h. Potency, µM (top dose mostly 46.2 µM), for the others: at the highest dose activity change, negative = growth inhibition, most hits filed as inhibitors. 420,000 compounds, 15% hits; note: nearly all actives have a fitted effect of over 55% in size
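Growth kinetics read by CellTiter-Glo luminescence after ≥48 hr at 37 °C. Cells: DT40 Tdp1-/- stably carrying human TDP1, 400 per well, compound exposure in the absence of CPT (DMSO vehicle).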
TDP1 cell CPT – DT40-hTDP1 cell growth loss with CPT | chicken DT40 Tdp1-/-;hTDP1 cells + 20 nM CPT, ATP luminescence, 48 h | Potency, µM (doses to about 46.2 µM), for the others: top-dose activity change, negative = growth inhibition, actives largely listed as inhibitors | 420,000 compounds, 12% hits | AID 686979; note: nearly all actives have a fitted effect of over 55% in size
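Cell growth measured by CellTiter-Glo luminescence after a minimum 48 h, 37 C compound exposure with 20 nM CPT in Tdp1-knockout DT40 cells stably expressing hTDP1, seeded 400/well; qHTS titration format.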
VP16 counter – counter-screen for ROR gamma inhibitors: Gal4-VP16 reporter; AID 2546; 310,000 compounds, 3.5% hits; Drosophila S2 Gal4-VP16 UAS-luciferase, luminescence, 20 h; Potency, µM (titrated, usually from 53.6 µM), inactives show at the highest dose activity, negative = inhibition, actives largely listed as inhibitors;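 note: Gal4-VP16 expression switched on by copper sulfate through the metallothionein promoter; nearly all actives have a fitted effect of over 50% in size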
* marks the source's active call; other numbers are inactive results; ? = inconclusive; . = no result shown; [ ] = another dose, or the depositor's remark. Shown are actives, neighbours in structure and some others; about 19% of the full set was active somewhere. Calls come from the whole dose curve; as a rule, active = well fitted curve in the direction sought with a large enough effect; inconclusive = small, poorly fitted or top-dose-only effect, or another doubt; inactive = no such curve, though single readings can be large; an effect the other way counts as inactive or inconclusive. % is set by controls: 0 for no effect and ±100 for the full control effect; potency is the fitted concentration of half-maximal effect.

SMILES	TDP1 inh	RORg inh	TDP1 cell noCPT	TDP1 cell CPT	VP16 counter
NS(=O)(=O)c1ccc(CCNC(=O)c2ccc(Cl)nc2)cc1	.	-2.2%	1.3%	-3.7%	-3.4%
COC(=O)C1C(=O)C2=C(CC1C)NC(C)=C(C(=O)OC(C)C)C2c1ccc(C)o1 (stereo not given)	9.3%	31.2%	-1.3%	-10.4%	14.1%
S=C(NCCCN1CCOCC1)Nc1ccc(N2CCOCC2)cc1	0.0%	-4.4%	-10.4%	-0.2%	-1.3%
CCOc1ccc(C2C(C#N)=C(N)Oc3cc(C)oc(=O)c32)cc1 (stereo not given)	-5.1%	-6.1%	-15.7%	-2.9%	1.4%
Cc1cc(C)cc(NC(=O)CCCN2C(=O)COc3ccc(C)cc32)c1	-2.5%	.	?	?	.
Cc1nc2nc[nH]c2cc1Br	-6.7%	0.4%	-3.7%	-0.7%	-0.4%
CCN1C(=S)SC(=O)C1=C1C=C(C)OC(C)=C1	-3.7%	?	?	-8.6%	15.8%
COC(=O)C1CCN(C(=O)Cc2ccc(C)cc2)CC1	5.3%	2.7%	0.2%	1.6%	3.2%
Cc1ccc(S(=O)(=O)NCC2CCC(C(=O)NCCc3ccccc3)CC2)cc1 (stereo not given)	6.3%	.	-15.7%	-11.3%	.
Cc1ccc(NC(=O)c2ccc3c(c2)OCCO3)cc1C	4.5%	5.01µM*	?	-9.7%	?
Cc1[nH]n(C(N)=S)c(=O)c1N=Nc1ccc2ccccc2c1	10.1%	1µM*	?	?	3.98µM*
COc1c(C)cc(C(=O)C2CCCN(S(=O)(=O)N(C)C)C2)cc1C (stereo not given)	.	6.2%	13µM*	?	5.7%
CS(=O)(=O)N1CCCCC1c1cc(C(=O)Nc2cccc(C#N)c2)no1 (stereo not given)	.	.	-16.2%	-17.0%	.
CN(Cc1ccc(F)cc1)C(=O)c1cccc(S(=O)(=O)N2CCN(c3ccccc3)CC2)c1	4.5%	.	23.1µM*	?	.
CC(=O)NC(C)(c1ccccc1)c1nc(-c2ccc(S(C)(=O)=O)cc2)cs1 (stereo not given)	.	.	-23.6%	?	.
CCc1cnc2c(c1SCC(=O)NCc1ccccc1)c(=O)n(C)c(=O)n2C	2.6%	.	?	11.6µM*	.
CCN(CC)S(=O)(=O)c1ccc(Cl)c(C(=O)Oc2cccc(-c3cnc4ccccc4n3)c2)c1	8.2%	-14.0%	?	?	9.4%
O=S(=O)(c1ccccc1)n1nc(-c2ccco2)nc1NCc1ccccc1	-3.7%	.	-21.8%	?	.
Cc1ccccc1NC(=O)Nc1ccc(C(F)(F)F)cc1	2.7%	-2.9%	8.2µM*	9.2µM*	-26.2%
O=C(CNC(=O)Cc1ccccc1)NCc1cccc(C(F)(F)F)c1	2.3%[0.0935 µM]	7.3%	-14.9%	12.1%	-9.7%
CCCCCCN1C[C@@H](O)[C@H](n2cc(C3CC3)nn2)C[C@@H]1c1ccccc1	.	.	16.4µM*	18.4µM*	.
COc1ccc(C(=O)c2c(NC(C)=O)sc3c2CCN(C(=O)OC(C)(C)C)C3)cc1	6.2%	14.9%	?	-3.5%	-9.8%
CNC(=S)N/N=C(\C)c1ccc2c(c1)OCCO2	5.1%	2.82µM*	-4.4%	-2.5%	8.91µM*
CCOc1cc(C(=O)N2CCN(c3ccccn3)CC2)cc(OCC)c1OCC	1.4%	-36.6%	-8.3%	-23.8%	?
CCOC(=O)c1ccc(N2C(=O)Cc3ccccc3C2=O)cc1	2.7%[0.0935 µM]	0.2%	?	?	0.5%
SMILES	TDP1 inh	RORg inh	TDP1 cell noCPT	TDP1 cell CPT	VP16 counter
O=C1C=C(c2cccs2)C[C@H](c2ccccc2)[C@H]1n1nnc([N+](=O)[O-])n1	1.4%	?	2.91µM*	2.59µM*	-21.1%
O=S(=O)(c1ccccc1F)N1CCN(c2nc(-c3cccs3)nc3ccccc23)CC1	0.7%	.	11.2µM*	?	.
CCCC(=O)C1=C(SCC)CC(C)(C)C(C(=O)OC)C1=O (stereo not given)	-3.1%	-8.1%	-0.5%	-2.6%	-9.4%
C=CCN(c1ccccc1)S(=O)(=O)c1cccc(C(=O)NCC(c2ccc(F)cc2)N2CCOCC2)c1 (stereo not given)	.	.	16.4µM*	13µM*	.
Cc1n[nH]c(C)c1S(=O)(=O)N(CC(=O)N1CCc2ccccc21)c1ccc(C(C)C)cc1	1.2%	-30.4%	?	?	-16.8%
CCN(CC)c1ccc(NC(=O)C2=CCN(S(=O)(=O)c3ccc(F)cc3)CC2)c(C)c1	3.9%	?	18.4µM*	18.4µM*	-18.9%
CCc1cccc(C)c1NC(=O)CN1CCCN(Cc2ccc(C)cc2)S1(=O)=O	8.5%	.	10.3µM*	16.4µM*	.
c1ccc(CNCCC(Cc2ccccc2)c2ccco2)cc1 (stereo not given)	.	-4.3%	16.4µM*	?	0.4%
CC(C)C(C)NC(=O)COc1ccc(-c2ccccc2)cc1 (stereo not given)	4.0%	?	20.6µM*	18.4µM*	12.4%
COC(=O)c1ccccc1S(=O)(=O)N1CCC(C(=O)NC2CCCCC2)CC1	0.4%	.	7.3%	7.2%	.
O=[N+]([O-])c1cccc(COc2cccc(CO)c2)c1	.	.	-3.2%	-2.5%	.
O=C(NCc1ccc(Cl)cc1)c1ccc2c(Cl)c3c(nc2c1)CCCC3	4.6%	.	?	16.4µM*	.
COc1ccc(-c2oc3ccc(-c4cc(OC)c(OC)c(OC)c4)cc3c2C#Cc2ccsc2)cc1	.	0.4%	?	?	4.8%
CCCCCCCN1C/C=C\C(c2ccc(OC)cc2)N(Cc2ccc(F)cc2)C(=O)[C@H]1Cc1ccccc1 (stereo not given in full)	1.2%	-4.2%	18.4µM*	?	-8.9%
Nc1cc(-c2ccc(Br)cc2)[nH]n1	5.3%	13.4%	?	?	?
O=C(NCCOCCn1c(=O)oc2ccccc21)Nc1ccc(F)cc1	4.7%	.	?	16.4µM*	.
O=S(=O)(c1ccc(F)cc1F)N1CCN(c2nc(-c3cccs3)nc3ccccc23)CC1	0.9%	.	?	?	.

Compound activity as filed in PubChem BioAssay.
